# High-throughput results as filed in PubChem BioAssay.
# HT1080NT lethal = kills 2HG-producing HT-1080-NT fibrosarcoma cells | HT-1080-NT fibrosarcoma viability, CellTiter-Glo ATP luminescence, 48 h | Potency, µM (top dose mostly 46.1 µM), without a hit: at the top dose activity, negative = less viability, most hits filed as cytotoxic | 1.6% of 360,000 active | AID 686970;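 also: NT is the 2HG producing partner of a matched IDH1 knockdown line; potency is read from the fitted curve at half-maximal effect; 0% = DMSO-treated cells and -100% = media-only wells without cells; nearly all actives have a fitted effect of over 55% in size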
#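 HT-1080-NT fibrosarcoma cells (2HG-overproducing), 750 cells/well in RPMI with 5% FBS, dosed after 2 h and incubated 48 h at 37C. CellTiter-Glo luminescence normalized to DMSO and no-cell wells; concentration-response curves fitted and classed.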
# IL-1B inflam inh = blocks inflammasome-driven IL-1 beta release. THP-1 LPS/ATP IL-1B secretion, AlphaLISA, 16 h; active compounds read low. activity change, % at 57.5 µM. 4.7% of 360,000 active; in the data active = activity change below about -50%; inconclusive = mostly about -30% to -49%
#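 THP-1 cells pretreated 1 hr with compounds (up to 57.5 uM final), then stimulated with LPS (250 ng/mL final) plus ATP (1.25 mM final); secreted IL-1B measured by AlphaLISA after 16 hr, decreased signal indicating inhibition.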
# DT40 TDP1 no CPT = qHTS for Inhibitors of human tyrosyl-DNA phosphodiesterase 1 (TDP1): qHTS in cells in absence of CPT; Potency, µM (titrated, usually from 46.2 µM), for inactives: top-dose activity change, negative = growth inhibition, usual class: inhibitors; 15% of 420,000 active; DT40 Tdp1-/- hTDP1 cells, no CPT, ATP luminescence, 48 h; also: potency is read from the fitted curve at half-maximal effect; nearly all actives have a fitted effect of over 55% in size
#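 Stably hTDP1-transfected Tdp1-null chicken DT40 cells were treated with library compounds minus camptothecin and grown for at least 48 hr at 37 °C, after which cellular ATP was quantified by luminescence.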
# 12-LOX inh = inhibitors of human 12S-lipoxygenase ALOX12; AID 1671190; Potency, µM (highest dose often 108 µM), without a hit: top-dose activity change, negative = inhibition, hits mostly inhibitors; purified 12hLO, xylenol orange hydroperoxide absorbance; 1.1% of 580,000 active; P18054; also: potency is read from the fitted curve at half-maximal effect
# Target sequence (P18054 whole entry, looked up): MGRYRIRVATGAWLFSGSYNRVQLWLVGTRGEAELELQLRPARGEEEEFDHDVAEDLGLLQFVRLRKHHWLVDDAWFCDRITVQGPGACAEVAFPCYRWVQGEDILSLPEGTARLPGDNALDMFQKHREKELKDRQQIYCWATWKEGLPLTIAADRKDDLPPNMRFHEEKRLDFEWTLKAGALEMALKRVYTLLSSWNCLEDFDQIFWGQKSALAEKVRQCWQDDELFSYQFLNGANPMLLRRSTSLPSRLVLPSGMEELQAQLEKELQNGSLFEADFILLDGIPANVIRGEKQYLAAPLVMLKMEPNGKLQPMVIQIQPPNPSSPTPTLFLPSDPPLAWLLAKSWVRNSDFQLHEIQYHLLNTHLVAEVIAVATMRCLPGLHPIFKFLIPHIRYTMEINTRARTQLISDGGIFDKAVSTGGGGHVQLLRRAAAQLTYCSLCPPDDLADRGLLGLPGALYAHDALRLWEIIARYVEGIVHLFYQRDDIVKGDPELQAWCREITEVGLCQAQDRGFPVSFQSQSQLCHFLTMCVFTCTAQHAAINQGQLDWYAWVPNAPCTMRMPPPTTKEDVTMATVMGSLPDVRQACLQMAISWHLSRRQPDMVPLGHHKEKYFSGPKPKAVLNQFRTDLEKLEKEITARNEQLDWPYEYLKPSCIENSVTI
#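 Purified human 12hLO at 150 nM in 25 mM Hepes, 0.01% Triton X-100, pH 7.0, preincubated 15 min at room temperature with compound. Reaction started with 40 uM arachidonic acid, 30 min at room temperature. Hydroperoxide measured by Fe-xylenol orange, 573/405 nm absorbance ratio.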
# TDP1 cell CPT = DT40-hTDP1 cell growth loss with CPT; Potency, µM (highest dose often 46.2 µM), inactives show at the top dose activity change, negative = growth inhibition, actives largely listed as inhibitors; chicken DT40 Tdp1-/-;hTDP1 cells + 20 nM CPT, ATP luminescence, 48 h; 12% of 420,000 active; also: potency is read from the fitted curve at half-maximal effect; nearly all actives have a fitted effect of over 55% in size
#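 Chicken DT40 Tdp1-/- cells complemented with human TDP1, 400 cells/well, exposed to compounds plus 20 nM camptothecin for at least 48 h at 37 C; viability read as ATP content by CellTiter-Glo luminescence.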
# HT1080 IDH1KD tx = toxicity to HT-1080 IDH1 knockdown cells (counter line); HT-1080 IDH1 knockdown viability, ATP luminescence, 48 h; Potency, µM (titrated, usually from 46.1 µM), without a hit: top-dose activity, negative = toxicity, actives largely listed as cytotoxic; 2% of 360,000 active;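 also: potency is read from the fitted curve at half-maximal effect; 0% = DMSO wells and -100% = cell-free medium wells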
#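 % activity derives from luminescence (CellTiter-Glo), normalised to DMSO and no-cell wells. HT-1080-IDH1KD cells, 750/well, had 48 h compound exposure at 37 °C.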
# * = called active by the depositor; i = inactive; ? = inconclusive; / = no result given; [ ] = remark or other dose. The full list was thinned out, with hits kept by preference. Unless noted, calls follow the shape of the dose curve; as a rule, active = well fitted curve in the direction sought with a large enough effect; inconclusive = small, poorly fitted or top-dose-only effect, or another doubt; inactive = no such curve, though single readings can be large; an effect the other way counts as inactive or inconclusive. Unless noted, % is scaled to controls: 0 for no effect and ±100 for the full control effect.
SMILES,HT1080NT lethal,IL-1B inflam inh,DT40 TDP1 no CPT,12-LOX inh,TDP1 cell CPT,HT1080 IDH1KD tx
COc1cc(/C=N/n2cnnc2)ccc1Oc1nc(Cl)ncc1F,4%,-18,?,11%,16µM*,-1%
Cc1cccc(OCC(=O)N(Cc2ccc(N(C)C)cc2)Cc2ccco2)c1C,/,/,7.3µM*,-6%,?,/
N#Cc1cccc(C(=O)N2CCC(n3cc(-c4nc(C5CC5)no4)nn3)C2)c1 (stereo not given),/,/,/,5%,/,/
O=C(N/N=C\c1cccc(Cl)c1)c1n[nH]c2c1CCCC2,-6%,?,-27%,1%,4%,-29%
Cc1cccc(OCC(=O)Nc2ccc3oc(C)nc3c2)c1,/,/,/,-14%,/,/
O=c1nc(-c2ccccc2Cl)c2cc(F)ccc2[nH]1,-15%,1,?,i,-13%,-11%
O=C(NC(=S)N(Cc1ccccc1)Cc1ccccc1)c1ccccc1F,-12%,12,?,-1%,?,-11%
Cc1c(C)n(Cc2ccc(F)cc2)c2ccc(C(=O)NCc3ccco3)cc12,/,/,?,0%,?,/
O=C(NCc1ccco1)c1ccc(N2CCCCC2)c([N+](=O)[O-])c1,-3%,?,-27%,-14%,1%,0%
COc1cc(C(=O)COC(=O)c2ccc3c(c2)OCCO3)cc(OC)c1OC,?,-12,?,5%,15µM*,?
CCOC(=O)c1ccc(Nc2nc(N)c3cc(OC)c(OC)cc3n2)cc1,-2%,-10,21µM*,?,7.3µM*,0%
COc1cc(-c2ccnc(-c3nnc(C)n3C3CCCCC3)c2)ccn1,/,/,/,6%[176 µM],/,/
CCC(C(=O)NCc1cccc(Br)c1)n1nc(C)c2c(C)n(-c3ccccc3)nc2c1=O (stereo not given),/,/,?,-13%,23µM*,/
COc1ccc(CC(=O)Nc2cccc(-c3nnc(-c4ccc(C)cc4)o3)c2)cc1OC,?,-99*,5.2µM*,?,6.5µM*,?
Cc1cccc(CCNC(=O)C2CCCN(c3ncnc4c3nc3n4CCCCC3)C2)c1 (stereo not given),-3%,-23,?,-3%,-18%,-6%
CCOC(=O)c1c(C)[nH]c(CCC(=O)NCc2ccc(CC)cc2)c1C,/,/,18µM*,-21%,?,/
NC(=O)Nc1ccc(Nc2ccccc2)cc1,2%,10,-28%,-9%,?,1%
Cc1cn([C@H]2C[C@H](O)[C@@H](COS(=O)(=O)O)O2)c(=O)[nH]c1=O,1%,7,1.6µM*,6%,3.7µM*,-1%
O=C(NCCCO)C(=O)NCC(c1ccc2c(c1)OCO2)N1CCN(c2ccc(F)cc2)CC1 (stereo not given),9%,24,7%,0%,-23%,14%
Cc1cc(C)nc(-n2nc(C)cc2NC(=O)CN2CCc3ccccc3C2)n1,?,23,23µM*,3%[57.4 µM],10µM*,1.6µM*
O=C(/C=C/c1ccc2oc3ccccc3c2c1)c1ccccc1,/,/,/,13%,/,/
COc1ccc(N=c2oc3cc(O)ccc3cc2C(=O)NCC2CCCO2)cc1 (stereo not given),1%,-24,?,-5%,?,8%
Cc1ccc([N+](=O)[O-])cc1NC(=O)Cc1ccc(F)cc1,-13%,-16,1%,-1%,-14%,-7%
CCc1ccc(CN(Cc2ccco2)C(=O)COc2ccccc2Cl)cc1,/,/,23µM*,0%,?,/
O=c1c2ccccc2[nH]c2ccc(O)cc12,3%,-71*,-25%,?,16%,-2%
SMILES,HT1080NT lethal,IL-1B inflam inh,DT40 TDP1 no CPT,12-LOX inh,TDP1 cell CPT,HT1080 IDH1KD tx
COc1cc(CN2CC[C@H](CNC(=O)C3CC3)[C@H](N(C)C)C2)cc(OC)c1,/,/,/,42%,/,/
Cc1cc(C)nc(Nc2nc(C(N)c3ccccc3)cs2)n1 (stereo not given),?,?,?,12%,?,-22%
CCSc1nsc(NC(=O)Nc2ccc(F)cc2F)n1,?,-90*,4.6µM*,/,4.6µM*,-28%
Cc1ccc(S(=O)(=O)NCCN=C(CN2CCCC2)NS(=O)(=O)c2ccc(C)cc2)cc1,11%,-6,-15%,0%,-21%,-3%
O=C(NCCCN1CCCC1)c1ccc2c(Cl)c3c(nc2c1)CCCC3,18µM*,/,15µM*,-15%,?,23µM*
COc1ccc(S(=O)(=O)N2CCCC2CNC(=O)C(=O)NCCc2ccccc2)cc1 (stereo not given),?,25,7.3µM*,-4%,7.3µM*,18µM*
CCc1cccc2c(C(=O)CCl)c[nH]c12,?,-95*,21µM*,-14%,15µM*,15µM*
COc1ccc(NC(=O)COc2cccc(C)c2)c2cccnc12,/,/,/,26%,/,/
COc1ccc(NC(=O)c2ccc3[nH]c(C)c(C)c3c2)c(OC)c1,-4%,-6,18µM*,13%,23µM*,-20%
COc1ccc(-n2ncc(C(=O)NCc3cccs3)c2C2CCN(C(=O)OC(C)(C)C)CC2)cc1,/,/,?,-1%,?,/
CCn1c2ccccc2c2cc(CNCCCN3CCOCC3)ccc21,?,-14,16µM*,0%,21µM*,21µM*
O=C1c2ccccc2C(=O)N1CCCCc1cn(C[C@H]2CC[C@H](Cn3cc(CCCCN4C(=O)c5ccccc5C4=O)nn3)O2)nn1,3%,-7,21µM*,-6%,?,2%
